Assay results taken from the supplement of paper PMC9337992.
± gives the standard deviation of the averaged measurements.

tested on: MDAMB436; experiment: cell proliferation (confluence) relative to DMSO control; higher = less growth inhibition; conditions: 5 uM; 6 d
Experimental: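 Epigenetic chemical probe screen: 15 TNBC cell lines, 500 cells per well in 384-well plates, treated with 5 uM of each of 36 SGC probes for 6 d. Confluency was imaged by IncuCyte ZOOM and normalised to DMSO control wells. Four replicate wells per compound.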

Compound | cell proliferation [%]
CCCc1cc(C)n(C)c(=O)c1CN(C)C(=O)c1cc(-c2ccc(N3CCN(C(C)C)CC3)nc2)cc2c1cnn2C(C)C | 96.6 ± 3.2
CCCc1cc(C)[nH]c(=O)c1CNC(=O)c1cc(-c2ccnc(N3CCN(C)CC3)c2)cc2c1cnn2C(C)C | 90.2 ± 6.6
CC(C)Oc1ccc(-c2c[nH]cc2CN(C)CCO)cc1 | 84.9 ± 4.5
COc1ccc(CCc2nc3cc(-c4c(C)noc4C)ccc3n2C[C@H](C)N2CCOCC2)cc1Cl | 57.3 ± 19
CCCc1cc(C)[nH]c(=O)c1CNC(=O)c1cc(-c2ccc(N3CCN(C(C)C)CC3)nc2)cc2c1cnn2C(C)C | 71.1 ± 4.1
CCOC(=O)CCNc1cc(N2CCc3ccccc3CC2)nc(-c2cccnc2)n1 | 94.2 ± 5.3
CCCOc1ccn2c(C(C)=O)cc(-c3ccccc3S(C)(=O)=O)c2c1 | 81.7 ± 14
COc1ccccc1S(=O)(=O)Nc1ccc2c(c1)CN(C)C(=O)N2 | 57 ± 5.5
CCC(=O)N1CCOc2c(cc(-c3ccc(OC)c(OC)c3)cc2OC[C@H]2CCCN(C)C2)C1 | 72.3 ± 4.5
O=C(NCC(=O)N1CCCC1)Nc1ccc2cnccc2c1 | 79.4 ± 7.8
COc1cc2c(cc1OCCCN1CCCC1)N=C(N)C21CCC1 | 95.3 ± 6
Clc1cc2c(NC3CCCC3)nnc(-c3ccncc3)c2cc1Cl | 93.5 ± 1.4
O=C([C@@H](Cc1cccc(C(F)(F)F)c1)NS(=O)(=O)c1cc(F)c2c(c1)CCNC2)N1CCCC1 | 84.5 ± 12
O=C(c1ccc(C(=O)N2CCC(N3CCCC3)CC2)c(Nc2ccccc2)c1)N1CCC(N2CCCC2)CC1 | 95.2 ± 2.8
COc1cc(C#N)ccc1S(=O)(=O)Nc1ccc2c(c1)cc(C)c(=O)n2C | 75.5 ± 5.1
Cc1nnc2c3ccccc3c(N[C@@H](C)[C@H](c3ccccc3)N(C)C)nn12 [L-moses] | 80.8 ± 11

Compound | cell proliferation [%]
CCn1cc(-c2cccc(C(F)(F)F)c2)c2sc(C(=N)NC3CCS(=O)(=O)CC3)cc2c1=O | 50.4 ± 30
O=C(/C=C/N1C[C@H]2C[C@@H]1CN2c1ccccn1)c1ccccc1O | 95.4 ± 3.6
O=C(NC[C@H](O)CN1CCc2ccccc2C1)c1ccnc(NC2CCC2)c1 | 57.5 ± 18
CN(C)[C@H]1CN(C2CCc3cccc(F)c32)C[C@@H]1c1ccc(N2CCN(S(C)(=O)=O)CC2)cc1 (some centres not stated) | 93.7 ± 2.8
CC(C)N(CCCNC(=O)Nc1ccc(C(C)(C)C)cc1)C[C@H]1O[C@@H](n2cc(Br)c3c(N)ncnc32)[C@H](O)[C@@H]1O | 90.4 ± 6.8
COc1cc(-c2cn(C)c(=O)c3cnccc23)c(OC)cc1CN(C)C | 77.2 ± 7.8
CCN(C(=O)CO)[C@H]1CN(/C(=N\C#N)Nc2cccc(OC(F)F)c2)N=C1c1ccc(Cl)c(Cl)c1 | 93.5 ± 3.8
COc1c(C)cc(NC(=O)c2nn(Cc3ccc(F)cc3)c3c2CN(C(=O)c2ccc[nH]2)C[C@]3(C)C(N)=O)cc1C | 69.4 ± 14
CNCCN1CCC(OCc2ccccc2)CC1 | 76.5 ± 6.8
CC(C)Oc1ccc(-c2c[nH]cc2CN(C)CCN)cc1 | 59.9 ± 20
CCOC(=O)CCNc1cc(N2CCc3ccccc3CC2)nc(-c2ccccn2)n1 | 16.1 ± 3
Cn1cc(CCn2cnc(-c3cnn(C)c3)c2-c2ccc(C#N)cc2)cn1 | 83.2 ± 14
COc1ccccc1C(=O)Nc1cc2c(cc1N1CCCC1)n(C)c(=O)n2C | 77 ± 3.6
Cc1cc(=O)n(C)c2cc(N3C(=O)CC[C@H](NS(=O)(=O)CC(C)C)[C@H]3c3ccc(Cl)cc3)ccc12 | 73.3 ± 14
CC[C@H](C)n1cc(C)c2c(C(=O)NCc3c(C)cc(C)[nH]c3=O)cc(-c3ccc(N4CCNCC4)nc3)cc21 | 89.7 ± 1.7
COc1cc2c(NC3CCN(C(C)C)CC3)nc(C3CCCCC3)nc2cc1OCCCN1CCCC1 | 99.08 ± 0.28
